This excerpt belongs to a sample that is enriched for hits.
HT1080NT lethal: kills 2HG-producing HT-1080-NT fibrosarcoma cells. HT-1080-NT fibrosarcoma viability, CellTiter-Glo ATP luminescence, 48 h. Potency, µM (top dose mostly 46.1 µM), for the others: at the highest dose activity, negative = less viability, actives largely listed as cytotoxic. 1.6% of 360,000 active. AID 686970;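 further: NT is the 2HG producing partner of a matched IDH1 knockdown line; potency means the concentration at half of the fitted maximal effect; 0% = DMSO-treated cells and -100% = media-only wells without cells; nearly all actives have a fitted effect of over 55% in size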
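Read-out is CellTiter-Glo luminescence after 10 minutes at room temperature, following 48 hours' compound treatment of HT-1080-NT cells (750 cells/well, RPMI, 5% FBS, 37 degrees C).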
12-LOX inh: blocks human arachidonate 12S-lipoxygenase | P18054 | purified 12hLO, xylenol orange hydroperoxide absorbance | Potency, µM (highest dose often 108 µM), inactives show at the highest dose activity change, negative = inhibition, most hits filed as inhibitors | 1.1% of 580,000 active; further: potency means the concentration at half of the fitted maximal effect
Target sequence (P18054 whole entry, looked up): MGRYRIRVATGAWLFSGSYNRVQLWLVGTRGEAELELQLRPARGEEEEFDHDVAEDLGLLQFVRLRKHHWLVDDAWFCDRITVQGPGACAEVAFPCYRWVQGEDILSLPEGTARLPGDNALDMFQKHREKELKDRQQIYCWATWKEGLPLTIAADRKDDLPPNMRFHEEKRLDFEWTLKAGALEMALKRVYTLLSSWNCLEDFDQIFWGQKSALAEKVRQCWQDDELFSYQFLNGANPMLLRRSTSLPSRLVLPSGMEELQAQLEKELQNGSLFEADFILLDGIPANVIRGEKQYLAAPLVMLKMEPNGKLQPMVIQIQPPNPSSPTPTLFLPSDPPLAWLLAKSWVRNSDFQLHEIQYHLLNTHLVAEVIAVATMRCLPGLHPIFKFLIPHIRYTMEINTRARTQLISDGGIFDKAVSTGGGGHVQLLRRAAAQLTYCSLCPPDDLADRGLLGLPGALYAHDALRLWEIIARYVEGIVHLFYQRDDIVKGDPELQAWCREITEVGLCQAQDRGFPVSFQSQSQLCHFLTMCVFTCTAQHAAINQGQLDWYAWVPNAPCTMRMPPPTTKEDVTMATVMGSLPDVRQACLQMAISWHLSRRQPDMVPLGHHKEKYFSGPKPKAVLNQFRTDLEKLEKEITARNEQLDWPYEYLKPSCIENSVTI
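Purified human 12hLO at 150 nM in 25 mM Hepes, 0.01% Triton X-100, pH 7.0, preincubated 15 min at room temperature with compound. Reaction started with 40 uM arachidonic acid, 30 min at room temperature. Hydroperoxide measured by Fe-xylenol orange, 573/405 nm absorbance ratio.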
IL-1B inflam inh: blocks inflammasome-driven IL-1 beta release; activity change, % at 57.5 µM; 4.7% of 360,000 active; THP-1 LPS/ATP IL-1B secretion, AlphaLISA, 16 h; active compounds read low; AID 743279; in the data active means activity change below about -50%; inconclusive means mostly about -30% to -49%
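Secreted IL-1B measured by AlphaLISA bead assay after 16 h compound exposure of THP-1 cells; compounds (final up to 57.5 uM) added 1 h before LPS (250 ng/mL) and ATP (1.25 mM) stimulation; lower signal means less secretion.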
HT1080 IDH1KD tx: kills HT-1080 cells with IDH1 knockdown | HT-1080 IDH1 knockdown viability, ATP luminescence, 48 h | Potency, µM (highest dose often 46.1 µM), for the others: top-dose activity, negative = toxicity, hits mostly cytotoxic | 2% of 360,000 active | AID 686971;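 further: potency means the concentration at half of the fitted maximal effect; 0% = DMSO wells and -100% = cell-free medium wells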
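After a 2 h attachment period, IDH1KD HT-1080 cells took pin-transferred compound for 48 h at 37 °C; ATP-based luminescence after 10 min room-temperature reagent incubation reported viability.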
DT40 TDP1 CPT: growth inhibition of DT40 Tdp1-/-;hTDP1 cells with camptothecin (screen for TDP1 inhibitors); chicken DT40 Tdp1-/-;hTDP1 cells + 20 nM CPT, ATP luminescence, 48 h; Potency, µM (top dose mostly 46.2 µM), for the others: top-dose activity change, negative = growth inhibition, hits mostly inhibitors; 12% of 420,000 active; further: potency means the concentration at half of the fitted maximal effect; nearly all actives have a fitted effect of over 55% in size
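Cell growth measured by CellTiter-Glo luminescence after a minimum 48 h, 37 C compound exposure with 20 nM CPT in Tdp1-knockout DT40 cells stably expressing hTDP1, seeded 400/well; qHTS titration format.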
DT40 TDP1 no CPT: qHTS for Inhibitors of human tyrosyl-DNA phosphodiesterase 1 (TDP1): qHTS in cells in absence of CPT; Potency, µM (doses to about 46.2 µM), without a hit: at the top dose activity change, negative = growth inhibition, most hits filed as inhibitors; 15% of 420,000 active; AID 686978, 2013; DT40 Tdp1-/- hTDP1 cells, no CPT, ATP luminescence, 48 h; further: potency means the concentration at half of the fitted maximal effect; nearly all actives have a fitted effect of over 55% in size
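Camptothecin absent (DMSO only). Human TDP1-complemented DT40 knockout cells, 400 cells/well, 37 °C for minimum 48 hr; ATP measured via CellTiter-Glo, 30 min dark incubation, luminescence.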
The depositor's hits bear a star; ? = inconclusive; . = no result given; [ ] = remark or other dose. Unless noted, the call rests on the fitted dose curve; in most records, active means well fitted curve in the direction sought with a large enough effect; inconclusive means small, poorly fitted or top-dose-only effect, or another doubt; inactive means no such curve, though single readings can be large; an effect the other way counts as inactive or inconclusive. Unless noted, on the % scale 0 is the no-effect control and ±100 the full control effect.

SMILES	HT1080NT lethal	12-LOX inh	IL-1B inflam inh	HT1080 IDH1KD tx	DT40 TDP1 CPT	DT40 TDP1 no CPT
NC(=O)c1ccccc1OCC(=O)N1CCc2ccccc2C1	-3%	-1%	11	-3%	?	13µM*
COc1cccc(C#CC2=CC(=O)C[C@H](c3ccc(F)cc3)C2)c1	?	-70%	-93*	?	13µM*	8.2µM*
Cc1[nH]c2ccccc2c1C(c1ccncc1)N1CCC(C)CC1 (centres undefined)	-19%	-27%	-1	-14%	?	18µM*
Cc1cc(=O)c2c(O)cc(O)c(C)c2o1	.	.	.	.	?	21µM*
CC(=O)c1c(C)[nH]c(C(=O)CSc2nc3ccccc3n2C)c1C	0%	-25%	-11	-5%	15µM*	9.2µM*
Cc1cccc(Cn2c(N3CCN(c4cccc(Cl)c4)CC3)nc3c2c(=O)n(C)c(=O)n3C)c1	.	-7%	.	.	.	.
O=C(/C=C/c1cccc(Br)c1)N1CCN(c2cccc(C(F)(F)F)c2)CC1	-18%	?	-25	-19%	-2%	12%
COc1ccccc1C=NN=C(NN=Cc1ccccc1OC)NN=Cc1ccccc1OC	?	?	-82*	?	?	?
CN(C)CCN(C(=O)c1ccc2c(c1)OCCO2)c1nc2c(Cl)cccc2s1	3%	?	1	-6%	-19%	-23%
Cc1ccc(Nc2cc(C(=O)NCCCN3CCOCC3)c3ccccc3n2)cc1C	23µM*	?	5	?	?	?
Cc1ccc(C(C)NC(=O)Nc2ccc(Cl)cc2F)cc1C (centres undefined)	.	-2%	.	.	.	.
COc1ccc(CCNC(=O)c2cc(-c3cc(C)ccc3O)n[nH]2)cc1OC	-1%	-8%	?	0%	?	?
CCCNC(=O)Cn1nc(C)n2nc(-c3ccc(CC)cc3)cc2c1=O	.	12%	.	.	.	.
CC(C)(C)NC(NC(=O)c1cccc([N+](=O)[O-])c1)C(Cl)(Cl)Cl (centres undefined)	.	-29%	.	.	.	.
COC(=O)C1=C(N)Oc2cc(C)n(Cc3ccco3)c(=O)c2C1c1cccc(Cl)c1 (centres undefined)	-6%	0%	-6	-16%	4%	-6%
Cc1cc(Cl)ccc1OCC(O)CNCCc1ccc(S(N)(=O)=O)cc1 (centres undefined)	-11%	0%	-5	-12%	?	15µM*
COc1ccc(C(=O)N(Cc2nc(-c3ccc(C)cc3)no2)C(C)C)cc1OC	-4%	?	11	-5%	-89%	?
Cc1cc(=O)c2cc(Cl)ccc2[nH]1	6%	-1%	12	-3%	5.2µM*	5.2µM*
C=CC[C@H](CC(=O)N(CCO)Cc1ccccc1)C(=O)N[C@H](COC(=O)[C@@H](CC=C)CC(=O)OC(C)(C)C)Cc1ccccc1	?	-1%	-80*	?	15µM*	13µM*
C/C(=C\c1cccc(Br)c1)C(=O)c1c(C)cc(C)[nH]c1=O	-5%	-1%	-71*	-6%	-27%	-17%
Cc1ccc(-n2nnnc2-c2cnn(-c3cccc(F)c3)c2C(F)(F)F)cc1	-12%	0%	1	-4%	?	-28%
CCOCCOC1CCN(C(=O)Nc2cccc(C)c2)CC1	.	58%	.	.	.	.
O=C(CCl)Nc1ccccc1Sc1ccc(Cl)cc1	?	-23%	-100*	?	21µM*	?
CCOc1ccc(/C=N/NC(=O)c2ccccc2C)cc1CN1CC2CC(C1)c1cccc(=O)n1C2 (centres undefined)	9%	-19%	28	-12%	?	23µM*
COc1ccccc1CNC(=O)c1cnc2sc(N3CCCCC3)nn2c1=O	.	-24%	.	.	?	23µM*
SMILES	HT1080NT lethal	12-LOX inh	IL-1B inflam inh	HT1080 IDH1KD tx	DT40 TDP1 CPT	DT40 TDP1 no CPT
CN(c1ccccc1)S(=O)(=O)c1ccc(NC(=S)NC(=O)c2ccccc2)cc1	-2%	14µM*	11	-9%[9.24 µM]	?	26µM*
NCC(=O)Nc1ccc(Cl)cc1C(=O)c1ccc[nH]1	-11%	0%	5	-26%	0.16µM*	0.12µM*
Cc1ccc(CN2C(=O)C(Cc3ccccc3)Nc3ncnc(N4CCN(c5ccccc5)CC4)c32)cc1 (centres undefined)	-6%	-12%	-17	-2%	?	?
CN(Cc1nc(C2CC2)no1)C(=O)c1cc(Cn2ccc3ccccc32)[nH]n1	.	50%	.	.	.	.
CN(C(=O)COC(=O)/C=C/c1cccc([N+](=O)[O-])c1)C1CCS(=O)(=O)C1 (centres undefined)	23µM*	-22%	-9	16µM*	-12%	0%
CC/C(=N/NC(=O)c1ccccc1O)c1c(C)[nH]n(-c2ccccc2)c1=O	?	?	136	26µM*	2.1µM*	1.8µM*
Cc1nnc(NC(=O)CSc2nc3c(c(=O)n2CCc2ccccc2)SC(C)C3)s1 (centres undefined)	4%	51%	3	5%	-21%	-16%
CCN1CCc2[nH]c3ccccc3c2C1	6%	?	-9	-4%	-6%	-8%
O=C(Cc1ccccc1)Nc1nc(-c2ccc(F)c(F)c2)cs1	1%	0%	-14	0%	1.8µM*	?
CC(C(=O)Nc1ccc(O)cc1C(=O)O)N1C(=O)/C(=C\c2cccs2)SC1=S (centres undefined)	2%	32µM*	-2	11%	-5%	-21%
CCNC(=O)[C@@H]1C[C@H](NC(=O)Cc2ccccc2F)CN1C1CCOCC1	.	11%	.	.	.	.
CC(C)CCCC(C)NC(=O)C1CCN(c2ncnc3nc[nH]c23)CC1 (centres undefined)	.	6%	.	.	.	.
O=C(NCCN1CCC(n2c(=O)[nH]c3ccccc32)CC1)C(c1ccccc1)c1ccccc1	?	?	-80*	?	16µM*	16µM*
